Laboratory results reported in PubChem BioAssay (Tox21).
Values without a mark were called inactive. Records with an inconclusive call do not appear. Entries that show only a call come without a potency. Activity calls are given as the source filed them. Unless noted, the call rests on the fitted dose curve; in most records, active means well fitted curve in the direction sought with a large enough effect in the repeat runs; inconclusive means weak or mixed curves; inactive means flat fitted curve, though single readings scatter.

Assays:
[1] = qHTS assay to test for compound auto fluorescence at 460 nm (blue) in HEK293 cell free culture (AID 720681)
Method in brief: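 Test compounds were pinned into cell-free culture medium (DMEM with 10% FBS) and fluorescence was read directly at Ex/Em 405/460 nm. Signals were expressed as fluorescence equivalents of triamterene, with DMSO vehicle as control.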

[2] = qHTS assay to test for compound auto fluorescence at 535 nm (green) in HEK293 cell free culture (AID 720682)
Method in brief: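 Read-out: 485/535 nm fluorescence intensity, calibrated against fluorescein. Medium only (DMEM + 10% FBS, no cells); test compound or DMSO vehicle added by pintool before plate reading.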

[3] = qHTS assay to test for compound auto fluorescence at 590 nm (red) in HEK293 cell free culture (AID 720683)
Method in brief: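 Tox21 10K library compounds were pinned into cell-free DMEM with 10% FBS and fluorescence was read at excitation 540 nm. Activity is expressed as Rose Bengal sodium equivalency.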

[4] = qHTS assay to test for compound auto fluorescence at 590 nm (red) in HepG2 cell free culture (AID 720684)
Method in brief: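 Readout: intrinsic compound fluorescence at 590 nm emission after 540 nm excitation, scaled to Rose Bengal sodium. Matrix was cell-free MEM with 10% FBS; DMSO vehicle wells served as control.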

[5] = qHTS assay to test for compound auto fluorescence at 460 nm (blue) in HepG2 cell free culture (AID 720685)
Method in brief: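 Cell-free plates of MEM plus 10% FBS received 23 nL compound or DMSO vehicle; blue-channel (405/460 nm) intensity scored against triamterene as reference fluorophore.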

[6] = qHTS assay to test for compound auto fluorescence at 460 nm (blue) in HepG2 cells (AID 720687)
Method in brief: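 Cells (2,000/well in MEM with 10% FBS) attached overnight at 37 C, then were exposed to compound or DMSO for 1 hr at 37 C, 5% CO2. Fluorescence read at Ex/Em 405/460 nm, expressed as triamterene-equivalent signal.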

[7] = molecular target: Glucocorticoid receptor (Homo sapiens) (UniProt P04150); test: qHTS assay to identify small molecule agonists of the glucocorticoid receptor (GR) signaling pathway (AID 720691; active means well fitted activation curve with a large enough effect in the signal ratio in the repeat runs, not every such curve was filed as active; the % refers to the signal ratio)
Method in brief: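 HeLa GR-bla reporter line; cells pre-incubated 4 h, compound in DMSO 18 h at 37 C; LiveBLAzer B/G FRET substrate 2 h RT; fluorescence intensity read-out.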

[8] = molecular target: Glucocorticoid receptor (Homo sapiens) (UniProt P04150); test: qHTS assay to identify small molecule antagonists of the glucocorticoid receptor (GR) signaling pathway (AID 720692; active means well fitted inhibition curve with a large enough effect in the signal ratio in the repeat runs, not every such curve was filed as active; the % refers to the signal ratio; further: potency means the concentration at half of the fitted maximal effect)
Method in brief: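 Read-out: beta-lactamase FRET substrate fluorescence, 2 h at room temperature, in HeLa cells stably carrying a GRE-driven bla reporter. Compounds were co-incubated with 5 nM dexamethasone agonist (final) for 18 h at 37 C.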

[9] = qHTS assay to test for compound auto fluorescence at 535 nm (green) in HepG2 cell free culture (AID 720686)

Sequence of Glucocorticoid receptor (Homo sapiens) (P04150 whole entry, looked up): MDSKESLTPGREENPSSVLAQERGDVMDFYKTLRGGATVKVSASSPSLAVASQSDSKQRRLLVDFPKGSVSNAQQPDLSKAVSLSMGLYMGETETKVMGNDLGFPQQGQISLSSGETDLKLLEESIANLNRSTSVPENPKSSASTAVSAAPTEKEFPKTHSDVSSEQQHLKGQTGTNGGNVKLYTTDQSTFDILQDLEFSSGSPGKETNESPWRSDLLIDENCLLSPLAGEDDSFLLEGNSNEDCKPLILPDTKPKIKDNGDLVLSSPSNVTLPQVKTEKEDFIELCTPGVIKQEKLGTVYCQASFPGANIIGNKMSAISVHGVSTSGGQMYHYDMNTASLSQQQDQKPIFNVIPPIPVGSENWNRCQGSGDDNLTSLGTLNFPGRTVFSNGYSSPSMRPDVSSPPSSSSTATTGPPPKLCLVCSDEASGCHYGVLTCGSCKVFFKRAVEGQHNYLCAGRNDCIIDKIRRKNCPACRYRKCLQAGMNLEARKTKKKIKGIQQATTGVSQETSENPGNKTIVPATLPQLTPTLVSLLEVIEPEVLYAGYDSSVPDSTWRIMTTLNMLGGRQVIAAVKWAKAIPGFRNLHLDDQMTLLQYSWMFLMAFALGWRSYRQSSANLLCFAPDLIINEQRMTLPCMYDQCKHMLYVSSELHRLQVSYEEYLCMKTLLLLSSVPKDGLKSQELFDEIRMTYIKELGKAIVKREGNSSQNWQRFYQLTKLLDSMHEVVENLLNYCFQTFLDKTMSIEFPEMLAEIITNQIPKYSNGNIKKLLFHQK

SMILES | Potency [1] | outcome [2] | outcome [3] | outcome [4] | Potency [5] | Potency [6] | Potency [7] | Potency [8] | outcome [9]
O=C1NC(=O)c2cccc3cccc1c23 | inactive | inactive | inactive | inactive | inactive | inactive | inactive | inactive | 
O[C@@H](CNC[C@H](O)[C@H]1CCc2cc(F)ccc2O1)[C@@H]1CCc2cc(F)ccc2O1 | inactive | inactive | inactive | inactive | inactive |  |  | 23.9 µM (active) | 
CCCCCCCC(=O)OCCCCCC | inactive | inactive | inactive | inactive | inactive | inactive | inactive | inactive | inactive
CC(=O)NCCO | inactive | inactive | inactive | inactive | inactive | inactive | inactive | inactive | inactive
Nc1ccc(N=Nc2ccc(N)cc2)cc1 |  | inactive | inactive | inactive | inactive | inactive |  |  | 
c1ccc2sc(SSc3nc4ccccc4s3)nc2c1 | inactive | inactive |  | inactive | inactive | inactive | inactive | inactive | 
CCCCCCCCCCCCCCCC(=O)OCC |  | inactive | inactive | inactive | inactive | inactive | inactive | inactive | inactive
CSCC[C@H](NC(=O)[C@H](Cc1c[nH]c2ccccc12)NC(=O)CCNC(=O)OC(C)(C)C)C(=O)N[C@@H](CC(=O)O)C(=O)N[C@@H](Cc1ccccc1)C(N)=O | inactive | inactive | inactive | inactive | inactive | inactive | inactive | inactive | inactive
Nc1ccc(S(=O)(=O)NCc2ccccc2)cc1 | inactive | inactive | inactive | inactive |  | inactive | inactive | inactive | inactive
CC1=CC[C@@]23C[C@@H]1C(C)(C)[C@@H]2CC[C@H]3C | inactive | inactive | inactive | inactive | inactive | inactive | inactive | inactive | inactive
Cc1c[nH]c2ccccc12 | inactive | inactive | inactive | inactive | inactive | inactive | inactive | inactive | inactive
CC(C)(C)C(O)/C=C/c1ccc2c(c1)OCO2 (stereo not given) | inactive | inactive | inactive | inactive |  | inactive |  |  | inactive
CNS(=O)(=O)c1cc(C(=O)N2CCC(CCN3C4CCC3CC(n3c(C)nc5ccccc53)C4)(c3cccc(F)c3)CC2)c(Cl)cc1F (stereo not given) | inactive | inactive |  | inactive | inactive | inactive |  |  | inactive
COc1cc(S(=O)(=O)Nc2ccccc2)c(OC)cc1N | inactive | inactive |  | inactive | inactive |  | inactive | inactive | inactive
CC(=O)OCCC1CCCCC1 | inactive | inactive | inactive | inactive | inactive | inactive | inactive | inactive | inactive
C=C(C)C(=O)OCCC(F)(F)C(F)(F)C(F)(F)C(F)(F)C(F)(F)C(F)(F)F | inactive | inactive | inactive | inactive | inactive |  | inactive | inactive | inactive

SMILES | Potency [1] | outcome [2] | outcome [3] | outcome [4] | Potency [5] | Potency [6] | Potency [7] | Potency [8] | outcome [9]
COc1ccc(-c2cc(=S)ss2)cc1 | inactive | inactive | inactive | inactive | inactive | inactive | inactive |  | inactive
O=C(O)CCCc1c[nH]c2ccccc12 | inactive | inactive | inactive | inactive | inactive | inactive | inactive | inactive | inactive
CC(C)COC(=O)COc1cc(Cl)c(Cl)cc1Cl | inactive | inactive | inactive | inactive |  | inactive | inactive |  | inactive
NC(=O)CCCCC(N)=O | inactive | inactive | inactive | inactive | inactive |  | inactive |  | inactive
CC(C)c1ccc(C#N)cc1 | inactive | inactive | inactive | inactive |  | inactive | inactive | inactive | inactive
CCO[Si](C)(CCCOCC1CO1)OCC (stereo not given) |  | inactive | inactive | inactive | inactive | inactive | inactive | inactive | inactive
Nc1nc2ccc(OC(F)(F)F)cc2s1 | inactive | inactive | inactive | inactive |  | inactive | inactive |  | inactive
CCOC(=O)c1ccc(NC(=O)CN2CCCCC2)cc1 | inactive | inactive | inactive | inactive | inactive | inactive | inactive | inactive | inactive
CCCCOC(=O)CCCCC(=O)OCCCC | inactive | inactive | inactive | inactive | inactive | inactive | inactive | inactive | inactive
C=Cc1ccc(OC(C)=O)cc1 | inactive | inactive | inactive | inactive | inactive | inactive | inactive | inactive | inactive
COC(CC(C)CCCC(C)(C)O)OC (stereo not given) |  | inactive | inactive | inactive | inactive |  | inactive | inactive | inactive
BrC(Br)C(Br)Br | inactive | inactive | inactive | inactive | inactive | inactive | inactive | inactive | inactive
CCN(CC)CCOC(=O)C(c1ccccc1)c1ccccc1 |  | inactive | inactive | inactive | inactive | inactive | inactive | inactive | 
CN(C)CC/C=C1\c2ccccc2Sc2ccc(Cl)cc21 |  | inactive | inactive | inactive | inactive | inactive | inactive | inactive | inactive
CNCc1ccc(NC(=O)c2c[nH]c3c2C(=O)CCC3)cc1 | inactive | inactive | inactive | inactive | inactive | inactive | inactive |  | 
CC/C=C\C/C=C\C/C=C\CCCCCCCC(=O)OCC | inactive | inactive | inactive | inactive |  | inactive | inactive | 50.1 µM (active) | inactive
